Screening data as filed in PubChem.
G9a block: inhibitors of human histone lysine methyltransferase G9a; AID 504332; Potency, µM (top dose mostly 102 µM), without a hit: top-dose activity, negative = inhibition, actives largely listed as inhibitors; Q96KQ7; G9a H3K9 monomethylation, AlphaScreen, 2 h; hit rate 8.8% among 350,000; also: % is scaled to controls: 0 for no effect and ±100 for the full control effect; nearly all actives have a fitted effect of over 75% in size
Target sequence (Q96KQ7 913-1193 limits assumed): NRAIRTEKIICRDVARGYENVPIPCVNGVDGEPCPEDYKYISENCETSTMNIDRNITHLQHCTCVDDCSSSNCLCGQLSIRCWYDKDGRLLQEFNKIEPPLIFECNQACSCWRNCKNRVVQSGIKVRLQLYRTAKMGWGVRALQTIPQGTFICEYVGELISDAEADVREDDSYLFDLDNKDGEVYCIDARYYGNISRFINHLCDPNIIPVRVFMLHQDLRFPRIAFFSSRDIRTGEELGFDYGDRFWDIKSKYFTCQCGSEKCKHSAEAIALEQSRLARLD
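G9a (20 nM) preincubated 15 min RT with compounds, then 500 nM biotinylated H3K9 peptide and 20 uM SAM added; 2 h RT reaction. Monomethyl-H3K9 product detected by AlphaScreen with anti-H3K9me1 antibody, streptavidin donor and anti-rabbit IgG acceptor beads.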
HP1b chromo inh: HP1-beta chromodomain-methylated histone interaction inhibition. hit rate 0.56% among 390,000. Potency, µM (doses to about 114 µM), inactives show at the highest dose activity change, negative = inhibition, actives largely listed as inhibitors. AlphaScreen HP1-beta / biotin-H3K9me3 peptide binding; also: nearly all actives have a fitted effect of over 70% in size
Target sequence (P83916 whole entry, looked up): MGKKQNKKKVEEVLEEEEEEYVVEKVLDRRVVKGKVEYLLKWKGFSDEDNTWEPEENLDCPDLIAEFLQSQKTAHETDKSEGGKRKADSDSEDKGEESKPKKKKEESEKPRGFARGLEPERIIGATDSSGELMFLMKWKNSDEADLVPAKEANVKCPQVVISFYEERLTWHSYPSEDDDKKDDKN
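AlphaScreen: HP1-beta (50 nM) preformed 30 min with biotin-H3(1-18)K9me3 peptide (50 nM) in PBS pH 7.4, 0.01% Tween-20. Compound added for 30 min at RT, then streptavidin donor/nickel chelate acceptor beads (10 ug/mL) for 30 min.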
JMJD2A Tudor inh: inhibitors of human JMJD2A Tudor domain; AlphaScreen JMJD2A-Tudor / H3K4me3 peptide binding; hit rate 4.4% among 390,000; AID 504339; Potency, µM (series often up to 114 µM), inactives show at the highest dose activity change, negative = inhibition, hits mostly inhibitors; O75164; also: % is scaled to controls: 0 for no effect and ±100 for the full control effect; nearly all actives have a fitted effect of over 50% in size
BAZ2B inh: BAZ2B (human) inhibition | Q9UIF8 | AlphaScreen BAZ2B-H3K14Ac peptide displacement | Potency, µM (series often up to 114 µM), without a hit: top-dose activity change, negative = inhibition, hits mostly inhibitors | hit rate 4.4% among 360,000 | AID 504333; also: % is scaled to controls: 0 for no effect and ±100 for the full control effect; nearly all actives have a fitted effect of over 60% in size
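Protein-peptide AlphaScreen: BAZ2B 50 nM, b-H3K14Ac 50 nM, 1x PBS pH 7.4 + 0.01% Tween-20. Preincubation 30 min RT; cpd 30 min RT (top 110 uM); beads 20 min RT, light-protected.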
L3MBTL1 inh: inhibitors of human L3MBTL1; Q9Y468; Potency, µM (top dose mostly 57.1 µM), for inactives: at the top dose activity, negative = inhibition, most hits filed as inhibitors; hit rate 0.66% among 230,000; AlphaScreen L3MBTL1–H3K9me1 peptide binding; also: % is scaled to controls: 0 for no effect and ±100 for the full control effect; nearly all actives have a fitted effect of over 60% in size
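L3MBTL1 (50 nM) pre-complexed 30 min with biotinylated H3(1-15)K9me1 peptide (75 nM), then compounds added for 30 min at room temperature; AlphaScreen streptavidin donor/nickel chelate acceptor beads (10 ug/mL final) read after 30 min dark incubation.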
The depositor's hits bear a star; u = inconclusive; x = no result shown; ! = a repeat was not active; [ ] = another dose, or the depositor's remark. This is a sample that favours compounds with a hit; in the whole collection about 11% have one here. Calls follow the shape of the dose curve; as a rule, active = well fitted inhibition curve with a large enough effect; inconclusive = small, poorly fitted or top-dose-only effect; inactive = no such curve, though single readings can be large or run the other way. Potency is read from the fitted curve at half-maximal effect.

SMILES	G9a block	HP1b chromo inh	JMJD2A Tudor inh	BAZ2B inh	L3MBTL1 inh
CCN(CC)C(=O)Cn1nnc(-c2ccc(C)o2)n1	4µM*	40%	-11%	-6%	5%
CCCNC(=O)C1CCC(Cn2c(=O)c3sccc3n(CC(=O)NCc3cccc(OC)c3OC)c2=O)CC1 (stereo not given)	-26%[59 µM]	22%	-11%	1%	x
CCCNc1ncnc2c1cnn2C1CCCCO1 (stereo not given)	x	30%	-8%	x	x
COC(=O)c1ccc(C2/C(=C(/O)c3ccc4c(c3)CC(C)O4)C(=O)C(=O)N2CCN2CCOCC2)cc1 (stereo not given)	50µM*	46%	u	-17%[57.1 µM]	x
COc1ccc([N+](=O)[O-])cc1N(CC(O)CN1C(=O)NC(C)(C)C1=O)S(=O)(=O)c1ccccc1 (stereo not given)	-5%	19%	-6%	1%	x
COc1ccc(C(CNC(=O)Cn2c(=O)oc3ccccc32)N(C)C)cc1 (stereo not given)	8.9µM*	35%	-6%	-29%	x
S=c1[nH]nc(C2CCCCC2)n1/N=C/c1ccc(Br)s1	8.9µM*	26%	-22%	10%	-2%
COCCn1c(-c2ccc(OC)cc2)cnc1SCC(=O)Nc1cccc2ccccc12	35µM*	-47%	25µM*	18µM*	u
CCOc1ccc(NC(=O)CN(C)C(=O)Cn2cnc3c2c(=O)n(C)c(=O)n3C)cc1OCC	50µM*	22%	1%	-4%	-1%
Cn1c(=O)c2[nH]c(SCC(=O)c3ccc(F)cc3)nc2n(C)c1=O	u	25%	-8%	-3%	x
CCN(C(=O)CSc1nnc2c3ccccc3n(CC)c2n1)C1CCS(=O)(=O)C1 (stereo not given)	79µM*	7%	-27%	-36%	-2%
O=C(COc1ccc([N+](=O)[O-])cc1)NNC(=S)NC(=O)c1ccc(Br)cc1	2.8µM*	u	50µM*	2%	44%
COc1cc(/C=N/S(=O)(=O)c2ccccc2)cc(OC)c1O	u	12%[57 µM]	-21%	-18%	x
COc1ccc(-c2nc3cnc(OC)nc3n(CCc3ccccc3)c2=O)cc1	13%[0.501 µM]	x	x	x	x
Cc1ccc2cc(CN(CC3CCCO3)C(=S)NCc3ccco3)c(=O)[nH]c2c1C (stereo not given)	45µM*	u	u	u	-7%
O=C(O)c1ccc(Nc2cc(Cl)c3nonc3c2[N+](=O)[O-])cc1	35µM*	7%	-14%	-29%	3%
Cc1cc(Cl)ccc1Oc1ncnc2oc(-c3ccccc3)cc12	36%[0.501 µM]	13%	u	79µM*	-2%
O=C(NC1CCCN(c2ccc(C(F)(F)F)cn2)C1)c1ccncc1 (stereo not given)	0%	24%	-9%	-3%	x
C=CCn1c(SCc2nc3ccccc3[nH]2)nnc1-c1ccncc1	-4%[59 µM]	22%	-9%	2%	1%
Oc1cc(O)c2c(c1)O[C@H](c1ccc(O)c(O)c1)[C@@H](O)C2	28µM*!	20%	-10%	0%	x
O=C(CSc1nnnn1Cc1ccccc1)N1CCN(c2ccccc2)CC1	45µM*	2%	89µM*	-8%	-2%
CCOC(=O)c1c(NC(=O)COc2cccc3c2CCN(C)C3=O)sc2c1CCC2	2%[59 µM]	-4%	-21%	-6%	-5%
COCCn1c(SCC(=O)Nc2sccc2C(N)=O)nc2cc(Cl)ccc2c1=O	45µM*	15%	-15%	-35%	-8%
Nc1c(C(=O)N2CCOCC2)sc(=S)n1-c1ccccc1	2.2µM*	-43%	u	-9%	-7%
Cc1cc(C)c(/C=C/c2onc(C)c2S(=O)(=O)N2CCC(C(=O)N(C)Cc3ccccc3)CC2)c(C)c1	-4%[59 µM]	9%[57 µM]	-24%	-17%	x
SMILES	G9a block	HP1b chromo inh	JMJD2A Tudor inh	BAZ2B inh	L3MBTL1 inh
COc1ccc(C[C@H]2CN3C(=NC[C@@H]3C(C)C)N2C[C@H](C)NC(=O)c2ccc(C)c(Br)c2)cc1	u	8%	-30%	-36%	-8%
CC(C)C[C@H](NC(=O)[C@@H]1Cc2ccccc2CN1)C(=O)Nc1ccc(C(C)C)cc1	28µM*	10%	-30%	u	x
CC1=C(C(=O)Nc2ccccc2C)C(c2cccnc2)n2nc(CCCO)nc2N1 (stereo not given)	-1%[59 µM]	43%	9%	7%	-20%[11.4 µM]
O=C(/C=C/c1ccccc1)NC(=S)NNC(=O)Cc1cccs1	u	19%	5%	11%	40%
CCOc1ccc(CCNC(=O)c2ccc3c(c2)N(Cc2ccccc2F)C(=O)c2ccccc2S3=O)cc1OCC (stereo not given)	-9%[59 µM]	11%	-25%	u	x
Cc1ccc2c(CN3CCN(S(=O)(=O)c4ccccc4C(F)(F)F)CC3)cc(=O)oc2c1C	7%[2.33 µM]	18%	-7%	11%	-3%
Cc1ccc(C(=O)NNC(=O)c2csc(N3CCOCC3)n2)o1	-3%[0.501 µM]	29%	u	u	-4%
COc1ccccc1OCC(=O)NNC(=S)NC(=O)c1ccco1	u	4%	79µM*	55%	x
Cc1ccc(S(=O)(=O)c2nc(-c3cccc(C)c3)oc2N2CCCCC2)cc1	u	8%	-20%	-31%	x
COc1ccc(C(=O)NNc2ncnc3c2cnn3-c2ccccc2)cc1	21%[59 µM]	41%	u	3%	x
Cc1cccc(OCCn2c(S(=O)(=O)O)nc3ccccc32)c1	x	7%	-18%	-6%	-2%
CCC(C(=O)NC1CCCC1)N(C(=O)Cn1nnc(-c2ccc(C)o2)n1)C(C)(C)C (stereo not given)	32µM*	32%	-13%	5%	-6%
COc1cc(/C=C2\SC(=O)N(c3cccc(Cl)c3)C2=O)cc([N+](=O)[O-])c1O	x	u	4µM*	8.9µM*	-17%
Cc1ccc(NNC(=O)Nc2ccc(Cl)cc2)nn1	4µM*	u	79µM*	-23%	x
CCOc1ccc(-c2nc(Cn3c(=O)cc(-c4ccccc4)c4c(C)nn(C)c43)c(C)o2)cc1OC	-4%[59 µM]	7%	-16%	-24%	x
COC(=O)c1ccc(NC(=O)c2ccc3c(c2)NC(=O)C2CCCN32)cc1 (stereo not given)	10µM*	x	x	50µM*	u
CN(C)c1ccc(-n2cccc2/C=C/[N+](=O)[O-])cc1	22µM*	45µM*	25µM*	16µM*	x
COc1ccc(CNC(=O)Cc2nn(C)c(=O)c3ccccc23)cc1	8%	28%	-4%	6%	0%
CCOC(=O)c1ccc(NC(=O)C2=C(C)C(=O)OC23CCN(C(C)C)CC3)cc1	8%[59 µM]	19%	-17%	2%	x
COc1ccccc1/C=C/C=N\N1CCN(Cc2ccccc2Cl)CC1	14µM*	u	20µM*	40µM*	-17%
COc1ccc(CN(Cc2ccccc2)C(=O)c2ccc(OC)cc2O)cc1	x	x	-35%	x	x
